Source: PubChem (several laboratories)
Calb FLC = C. albicans growth inhibition with fluconazole, primary screen, CaCi-2 strain, Alamar Blue fluorescence | C. albicans CaCi-2 (fluconazole-resistant clinical isolate) + fluconazole, 48 h | growth inhibition, % (no concentration beside the values) | hit rate 0.57% among 300,000;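 active = growth inhibition above about 58% in most replicates, limit read from the data, passing the limit was not always enough; inconclusive = exactly half the replicates above a set limit; inactive = most replicates below a set limit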;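 note: all wells also contain fluconazole at 8 µg/ml as a sub-toxic cotreatment; 0% = median of DMSO wells and 100% = median of geldanamycin control wells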
Beta apoptosis = inhibitors of cytokine-induced beta cell apoptosis, primary screen, luminescence | INS-1E cytokine-induced death, ATP luminescence, 48 h; percent of positive-control rescue, neutral wells zero | hit rate 0.8% among 300,000 | protection from apoptosis, % (test concentration not listed) | AID 435005, 2010;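 active = Every replicate reaches about 75%, or at least half do and their mean reaches it too, limit read from the data; inconclusive = At least half of replicates reach the limit but their mean does not; inactive = Under half of replicates reach the limit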;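 note: 0% = cytokine-treated negative control wells and 100% = positive control rescue; higher means more ATP so stronger rescue from cytokine killing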
CSC inhib = cancer stem cell viability inhibitors, primary screen, luminescence | inhibition, % at 7.5 µM | hit rate 1.1% among 300,000 | AID 2717, 2010 | cancer stem cell-like cells viability; in the data active = inhibition above about 75%; inconclusive = no clear call, values can overlap the other calls; tested in HMLE shEcad cells
Mdm2-MdmX inh = inhibitors of human Mdm2-MdmX association, primary screen, cell-based, luminescence, split luciferase, SaOS-2, uHTS; hit rate 3% among 330,000; SaOS-2 split-luciferase Mdm2/MdmX complementation; Protein Mdm4 (Homo sapiens) + E3 ubiquitin-protein ligase Mdm2 (Homo sapiens), …; inhibition, % at 8 µM;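 active = inhibition of at least 50% at 8 µM in the primary screen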
PP1 counter = PP1-alpha phosphatase inhibitors, primary screen, counter-screen for PP5 inhibitor project, biochemical, fluorescence, OMFP substrate, single point; Serine/threonine-protein phosphatase PP1-alpha catalytic subunit (Homo sapiens), P62136; purified PP1alpha; inhibition, % at 6.7 µM; hit rate 0.9% among 320,000;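 active = inhibition above the mean inhibition of all tested compounds plus 3 SD, computed separately for each screening campaign, cut at about 15% in these data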
Target sequence (P62136 whole entry, looked up): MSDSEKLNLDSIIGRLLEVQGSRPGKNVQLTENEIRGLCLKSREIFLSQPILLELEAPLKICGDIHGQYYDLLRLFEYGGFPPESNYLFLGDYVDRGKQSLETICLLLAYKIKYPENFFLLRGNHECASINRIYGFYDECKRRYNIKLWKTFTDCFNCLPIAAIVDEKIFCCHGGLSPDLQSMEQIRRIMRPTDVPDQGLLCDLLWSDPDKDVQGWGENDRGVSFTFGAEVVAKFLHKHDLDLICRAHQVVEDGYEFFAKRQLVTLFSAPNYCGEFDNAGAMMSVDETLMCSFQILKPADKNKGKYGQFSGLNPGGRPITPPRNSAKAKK
PP5 primary = PP5 phosphatase inhibitors, primary screen, biochemical, fluorescence | Serine/threonine-protein phosphatase 5 (Homo sapiens), P53041 | purified PP5c, OMFP substrate fluorescence | inhibition, % at 6.7 µM | hit rate 0.18% among 320,000 | AID 1987, 2009;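 active = inhibition above the campaign's mean inhibition across all tested compounds plus 3 SD, cut at about 9.5% in these data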;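 note: 0% = DMSO only and 100% = 100 µM cantharidin control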
Mdm2-MdmX conf = Mdm2-MdmX complex disruptors, retested hits, confirmation, luminescence, single concentration; inhibition, % at 8 µM; hit rate 55% among 10,000; Mdm2-MdmX binding, luminescent assay; shares compounds with Mdm2-MdmX inh; in the data active = inhibition above about 40%
FLuc counter = full-length luciferase signal inhibition, confirmation, counter-screen for Mdm2/MdmX interaction inhibitor project, cell-based, single concentration, SaOS-2 | SaOS-2 full-length luciferase counterscreen, luminescence | inhibition, % at 8 µM | shares compounds with Mdm2-MdmX inh | AID 504607, 2011 | hit rate 77% among 6,200;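 active = mean inhibition at 8 µM reaching about 37%, which flags the compound as non-specific, limit read from the data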;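 note: p53-null SaOS-2 cells with luciferase driven by a doxycycline-inducible promoter; compound on cells about two nights before reading with doxycycline added after day one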
The depositor's hits bear a star. Shown are actives, neighbours in structure and some others; about 4.9% of the full set was active somewhere.

Results for COc1ccc2c(c1)[nH]c1c(=O)n(/N=C/c3ccc(OC)c(COc4ccccn4)c3)cnc12 ?
Calb FLC: -16; Beta apoptosis: -18; CSC inhib: 15; Mdm2-MdmX inh: -31; PP1 counter: 4; PP5 primary: 1

What do the screens show for `CCn1c(=O)cc(OCC(=O)Nc2ccccc2N2CCN(C)CC2)c2ccccc21`?
Calb FLC: 1; Beta apoptosis: -6; Mdm2-MdmX inh: 50*; PP1 counter: -3; PP5 primary: 1; Mdm2-MdmX conf: 16

How did N/C(=N\OC(=O)c1cc(Cl)ccc1Cl)c1ccncc1 do in these assays?
Calb FLC: -4; Beta apoptosis: -9; Mdm2-MdmX inh: -72; PP1 counter: 1; PP5 primary: -1

Results for N#CCC(=O)N/N=C/c1cn(Cc2cccc3ccccc23)c2ccccc12 ?
Calb FLC: 6; Beta apoptosis: 31; CSC inhib: 58; Mdm2-MdmX inh: 66*; PP1 counter: 4; PP5 primary: 2; Mdm2-MdmX conf: 64*; FLuc counter: 55*

What do the screens show for `O=C(Nc1nnc(CCN2CCCCC2)s1)c1ccccc1Cl`?
Calb FLC: 2; Beta apoptosis: -7; CSC inhib: -11; Mdm2-MdmX inh: 18; PP1 counter: 3; PP5 primary: 1

How did COC(=O)c1[nH]c2ccc(Br)cc2c1NC(=O)CN1CCCCC1CCO (stereo not drawn) do in these assays?
Calb FLC: 12; Beta apoptosis: -1; CSC inhib: -5; Mdm2-MdmX inh: -19; PP1 counter: -1; PP5 primary: 0

What do the screens show for `CCCn1nc(C(=O)NNC(=O)CCCOc2ccc(C)cc2)c2ccccc2c1=O`?
Calb FLC: 2; Beta apoptosis: -7; CSC inhib: -8; Mdm2-MdmX inh: 7; PP1 counter: -2; PP5 primary: 0

What do the screens show for `COc1ccc([C@H]2CC(=O)C=C(c3ccc(OC)cc3OC)C2)cc1`?
Beta apoptosis: 7; CSC inhib: 71; Mdm2-MdmX inh: 51*; PP1 counter: 3; PP5 primary: 2; Mdm2-MdmX conf: 34; FLuc counter: 98*

How did CCN(CC)CCn1c(SCC(=O)NCc2ccccc2)nc2c(sc3ccccc32)c1=O do in these assays?
Calb FLC: -10; Beta apoptosis: -4; CSC inhib: -2; Mdm2-MdmX inh: 75*; PP1 counter: 2; PP5 primary: 2; Mdm2-MdmX conf: 28

What do the screens show for `CS(=O)(=O)Nc1cccc(C2=NN(S(=O)(=O)c3ccccc3)C(c3ccco3)C2)c1` (stereo not drawn)?
Calb FLC: 2; Beta apoptosis: 4; Mdm2-MdmX inh: 4; PP1 counter: 1; PP5 primary: 2

What do the screens show for `COc1ccc(CC(=O)Nc2cccc(-c3nnc(-c4ccc(C)cc4)o3)c2)cc1OC`?
Calb FLC: inconclusive; Beta apoptosis: 42; CSC inhib: 34; Mdm2-MdmX inh: 72*; PP1 counter: 0; PP5 primary: 0; Mdm2-MdmX conf: 75*; FLuc counter: 67*

Results for CC(=O)c1c(C)[nH]c(C(=O)OCC(=O)Nc2ccc(C)cc2[N+](=O)[O-])c1C ?
Calb FLC: 24; Beta apoptosis: 123*; CSC inhib: -8; Mdm2-MdmX inh: 51*; PP1 counter: 1; PP5 primary: 3; Mdm2-MdmX conf: 37; FLuc counter: 58*

How did COc1ccc2cc(C3CC(c4ccco4)=NN3C(=O)CCC(=O)O)c(Cl)nc2c1 (stereo not drawn) do in these assays?
Calb FLC: 7; Beta apoptosis: -3; CSC inhib: 5; Mdm2-MdmX inh: 22; PP1 counter: -1; PP5 primary: 3

What do the screens show for `CCN(CC(=O)Nc1ccccc1C(F)(F)F)C(=O)CCS(=O)(=O)c1ccc(Cl)cc1`?
Calb FLC: -5; Beta apoptosis: -5; CSC inhib: -5; Mdm2-MdmX inh: -3; PP1 counter: -7; PP5 primary: 0

Results for COc1ccc(C2=Nn3c(nnc3-c3cc(C)[nH]n3)SC2)cc1 ?
Calb FLC: -7; Beta apoptosis: -2; CSC inhib: -8; Mdm2-MdmX inh: 60*; PP1 counter: -4; PP5 primary: -2; Mdm2-MdmX conf: 41*; FLuc counter: 100*

Results for COc1ccc([C@H]2[C@H]3C=CC[C@@H](C)[C@@H]3C(=O)N2Cc2ccccc2)cc1Cl ?
Calb FLC: -13; Beta apoptosis: -17; CSC inhib: 6; Mdm2-MdmX inh: 34; PP1 counter: 3; PP5 primary: 4

What do the screens show for `Nc1c(Cl)ncnc1N/N=C/c1ccnc2ccccc12`?
Calb FLC: -2; Beta apoptosis: 4; CSC inhib: -37; Mdm2-MdmX inh: 17; PP1 counter: 3; PP5 primary: 2

How did CCOc1ccccc1C(=O)Nc1cccc2cccnc12 do in these assays?
Calb FLC: 15; Beta apoptosis: 6; CSC inhib: 25; Mdm2-MdmX inh: -16; PP1 counter: 0; PP5 primary: 2

What do the screens show for `c1ccc2c(c1)CCN(c1nc3cc4c(cc3s1)OCCO4)C2`?
Calb FLC: -6; Beta apoptosis: 14; Mdm2-MdmX inh: 81*; PP1 counter: 2; PP5 primary: 0; Mdm2-MdmX conf: 77*; FLuc counter: 93*

How did COc1ccccc1NNC(=O)c1cc(C(C)(C)C)nn1Cc1ccccc1 do in these assays?
Calb FLC: 17; Beta apoptosis: -1; CSC inhib: 30; Mdm2-MdmX inh: -11; PP1 counter: 5; PP5 primary: 7

What do the screens show for `C=C[C@H](CC(C)C)N(Cc1ccccc1)S(=O)(=O)N(Cc1ccccc1)[C@@H](C=C)CC(C)C`?
Beta apoptosis: 84*; CSC inhib: 16; Mdm2-MdmX inh: 83*; Mdm2-MdmX conf: 21

How did CC(C)[C@H](NC(=O)c1ccc(C(C)(C)C)cc1)C(=O)N1CCN(Cc2ccc3c(c2)OCO3)CC1 do in these assays?
Beta apoptosis: 25; Mdm2-MdmX inh: 52*; Mdm2-MdmX conf: 32; FLuc counter: 55*
